# Measurements as given in PubChem BioAssay AID504770 (ICCB-Longwood Screening Facility, Harvard Medical School, 2011).
# Values joined by “and” are separate entries in the source; they are usually repeats but may differ in a detail not shown here. Identical values can stand only once. Hit rate of the full screen: of about 130,000 compounds, about 350 (0.27%) were called active. Rule as the data show it: active = z-score below about -2 (passing the limit was not always enough); inactive = the rest. The sample as a whole holds a higher share of actives than the screen did. Some structures have more than one record in an assay (separate samples or runs), and their calls can disagree.
# Experiment: PubChem AID 504770
# Conditions: E. coli YBA685 rctB-dependent plasmid, OD600 growth, 3 h; stronger effect = lower value
row,SMILES,z-score
1,Cc1ccc(NNC(=O)C(C)(C)O)c(C)c1,-0.15 (inactive)
2,c1ccc(-n2nnnc2Sc2nc(C3CC3)n(-c3ccccc3)n2)cc1,0.25 (inactive)
3,S=C(Nc1ccccc1)NC1CC2CCCC(C1)N2C1CC1 (stereo not drawn),-0.5 (inactive)
4,O=C1Nc2ccccc2C1=Nc1cccc(C(F)(F)F)c1,-1.05 (inactive)
5,CCCc1nc2c3ccccc3ncn2n1,-5.5 (active)
6,C=CCN(CC=C)C(=O)COc1ncnc2sccc12,-0.3 (inactive)
7,CN1CCC(OC(=O)c2ccc3c(c2)OCCO3)CC1,-0.5 (inactive)
8,CC(C)N1CCC(=O)N(c2ccccc2Cl)C1=O,0.25 (inactive)
9,CC1CCCCC1NC(=O)COC(=O)c1nc(Cl)ccc1Cl (stereo not drawn),-0.55 (inactive)
10,Cc1ccccc1C(CC(=O)O)N1Cc2ccccc2C1=O (stereo not drawn),-0.8 (inactive)
11,CO/N=C(/C(=O)N[C@@H]1C(=O)N2C(C(=O)O)=C(CSc3nc(=O)c(O)nn3C)CS[C@H]12)c1csc(N)n1,-4.8 (active) and -2 (inactive)
12,COc1ccc(CN2CN(C(C)C)CSC2=S)cc1,-1.55 (inactive)
13,CCc1ccc(CCC(=O)O)cc1,0.8 (inactive)
14,CC(=O)NCc1n[nH]c(=O)c2ccccc12,-0.4 (inactive)
15,Cc1nn(CCCC(=O)NCCC2=CCCCC2)c(=O)c2nccn12,0.9 (inactive)
16,CC1CC(C)CN(c2nc3ccccc3c(=O)n2-c2ccc(Cl)cc2)C1 (stereo not drawn),-1.35 (inactive)
17,O=c1c(/C=N\O)coc2ccc(F)cc12,1.15 (inactive)
18,CCCCn1c2nc3ccccc3nc2c2c(N)ncnc21,0.2 (inactive)
19,N#CC1(C#N)C(c2ccc(Cl)c(Cl)c2)C1(C#N)C#N,-6.85 (active)
20,Cc1ccc(C(C(=O)NCc2ccccc2)N(Cc2ccco2)C(=O)Cn2nnc3ccccc32)cc1 (stereo not drawn),-0.35 (inactive)
21,Cc1cc(C(=O)Oc2ccc(C(=O)c3ccc(F)cc3)cc2)on1,-0.2 (inactive)
22,CCOC(=O)c1c(NC(=O)c2cc3ccccc3o2)sc2c1CC(C)(C)OC2,1.4 (inactive)
23,CC(NC(=O)CC1=NS(=O)(=O)c2ccccc2N1)c1ccccc1 (stereo not drawn),0.8 (inactive)
24,Cn1cc(NC(=O)N2CCc3ccccc3C2)c2ccccc21,0.5 (inactive)
25,O=C(Nc1ccccc1)C1CCN(C(=O)c2cccs2)CC1,0.15 (inactive)
26,O=C(COc1c(-c2ccco2)oc2ccccc2c1=O)NCCc1ccccc1,0.9 (inactive)
27,c1ccc(CNCc2ccc3c(c2)OCO3)cc1,-1.25 (inactive)
28,O/N=C/c1cccc(Cl)c1,-0.05 (inactive)
